# Compound activity (PubChem BioAssay)
# KDM5B inhibitor: Primary screen for KDM5B Histone Demethylases FDH-coupled qHTS; KDM5B demethylase, FDH-coupled NADH fluorescence (FDH is formaldehyde dehydrogenase); Potency, µM (doses to about 57.7 µM), most hits filed as inhibitors; 2.6% of 220,000 active; AID 1347165, 2019; active = well fitted inhibition curve with a large enough effect; note: 0% is about no effect; nearly all actives have a fitted effect of over 70% in size
# Target sequence (Q9UGL1 whole entry, looked up): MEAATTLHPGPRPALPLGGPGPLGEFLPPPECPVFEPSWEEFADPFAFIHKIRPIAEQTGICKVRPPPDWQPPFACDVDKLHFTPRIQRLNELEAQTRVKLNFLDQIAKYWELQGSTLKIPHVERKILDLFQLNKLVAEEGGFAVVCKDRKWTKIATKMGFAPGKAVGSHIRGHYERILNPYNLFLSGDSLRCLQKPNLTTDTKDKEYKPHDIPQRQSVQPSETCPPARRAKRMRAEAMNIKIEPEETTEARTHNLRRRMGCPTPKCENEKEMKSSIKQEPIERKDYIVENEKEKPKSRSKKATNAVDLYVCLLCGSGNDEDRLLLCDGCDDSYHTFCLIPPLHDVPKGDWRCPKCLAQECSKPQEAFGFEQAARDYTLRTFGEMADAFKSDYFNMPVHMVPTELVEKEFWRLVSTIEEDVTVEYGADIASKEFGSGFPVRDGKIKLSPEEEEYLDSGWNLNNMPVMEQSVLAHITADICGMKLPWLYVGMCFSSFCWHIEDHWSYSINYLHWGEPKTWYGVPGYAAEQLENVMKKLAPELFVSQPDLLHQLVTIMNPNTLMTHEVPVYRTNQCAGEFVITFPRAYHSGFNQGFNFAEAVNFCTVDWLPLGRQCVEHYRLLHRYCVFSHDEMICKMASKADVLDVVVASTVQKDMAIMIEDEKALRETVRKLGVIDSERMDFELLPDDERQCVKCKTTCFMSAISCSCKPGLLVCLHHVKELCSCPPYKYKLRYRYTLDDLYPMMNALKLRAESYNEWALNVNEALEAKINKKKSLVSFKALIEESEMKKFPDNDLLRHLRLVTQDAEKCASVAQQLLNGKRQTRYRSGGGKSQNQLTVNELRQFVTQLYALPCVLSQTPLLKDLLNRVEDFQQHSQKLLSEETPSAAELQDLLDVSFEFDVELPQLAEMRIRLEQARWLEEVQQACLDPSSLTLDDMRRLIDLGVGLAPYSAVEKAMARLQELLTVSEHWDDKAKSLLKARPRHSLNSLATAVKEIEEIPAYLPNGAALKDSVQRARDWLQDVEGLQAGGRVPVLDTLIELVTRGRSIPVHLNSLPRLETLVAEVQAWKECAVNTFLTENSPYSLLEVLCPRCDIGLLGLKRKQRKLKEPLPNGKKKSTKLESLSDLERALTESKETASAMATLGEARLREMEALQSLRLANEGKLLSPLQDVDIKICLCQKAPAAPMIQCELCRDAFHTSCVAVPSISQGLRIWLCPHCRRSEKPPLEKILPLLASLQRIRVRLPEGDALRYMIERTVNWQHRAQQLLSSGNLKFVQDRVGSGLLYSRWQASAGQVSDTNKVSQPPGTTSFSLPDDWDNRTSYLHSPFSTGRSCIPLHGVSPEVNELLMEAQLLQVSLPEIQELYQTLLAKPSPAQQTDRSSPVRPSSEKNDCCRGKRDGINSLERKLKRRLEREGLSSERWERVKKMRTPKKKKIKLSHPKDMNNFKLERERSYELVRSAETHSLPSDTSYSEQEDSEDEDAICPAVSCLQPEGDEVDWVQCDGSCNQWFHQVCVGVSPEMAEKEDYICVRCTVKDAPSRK
#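 Measured: NADH fluorescence change, 30 min, RT. System: KDM5BΔAP 200 nM final, H3K4me3 peptide, α-KG, Fe(II), ascorbate, NAD⁺ plus FDH, pH 7.5 HEPES. Compounds: titrated, 10 min pre-incubation with enzyme.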
# * marks the source's active call; other numbers are inactive results; i = inactive. The entries come from a sample that favours hits as a whole. Potency is the fitted concentration of half-maximal effect.
SMILES,KDM5B inhibitor
CC(=O)Nc1cccc(-c2cn(C)c(=O)n3cc(CN4CCNC(=O)C4)nc23)c1,i
CC(C)N(C)S(=O)(=O)c1ccc(Cl)c(C(=O)Nc2nnc(C3CCCCC3)s2)c1,i
COc1ccc(NS(=O)(=O)c2cccc(C(=O)Nc3ccc4oc(C)nc4c3)c2)cc1,i
CC(=O)Nc1ccc(NC(=O)COC(=O)c2ccccc2Sc2ccccc2C#N)cc1,i
CC/C(C)=N/NC(=O)C(c1ccccc1)c1ccccc1,i
O=C(Cc1coc2cc3c(cc12)CCC3)NC1CCCCC1,i
CCCn1cc(-c2ccnc(NC3CCN(Cc4cccnc4)CC3)n2)c(C)n1,31.6µM*
c1ccc2c(c1)Sc1ccccc1S2,i
CCOC(=O)C1CCCN(C(=O)c2ccc3nccn3c2)C1 (centres undefined),i
CNC(=O)CN(C)C(=O)c1ccc(N2CCNCC2)c(NS(=O)(=O)c2ccc(C(C)C)cc2)c1,i
Cc1ccc(-c2cnc(CCC(=O)N(C)C(C)c3ccc(S(N)(=O)=O)cc3)o2)cc1 (centres undefined),i
CCN(CC(=O)Nc1ccccc1C(F)(F)F)C(=O)c1cc(=O)c2cc(C)ccc2o1,i
CC(C)(C)CC(C)(C)NCc1ccc(C(=O)O)cc1,i
CN1CCCC2(C1)CN(C)c1ccc(C(=O)Nc3ccc(F)cc3)cc12 (centres undefined),35.5µM*
CCNC(=O)Cn1c(CO)cnc1SCc1ccccc1C,i
O=C(NCc1nnc2cc(-c3nc(C4CC4)no3)ccn12)c1ccncc1,28.2µM*
CC(=O)NC1(C)CCN(Cc2ccc(-c3cccc4ncccc34)cc2)C1 (centres undefined),39.8µM*
O=C(OCC1C(COC(=O)c2cc([N+](=O)[O-])ccc2Cl)C1(Cl)Cl)c1cc([N+](=O)[O-])ccc1Cl (centres undefined),i
COCc1ccc2c(c1)c(OC(C)(C)C(=O)Nc1cc(C)nn1C)nn2Cc1ccccc1,i
CC(=O)Nc1cccc(-c2cnc3[nH]cc(CC(=O)N4CCOCC4)c3c2)c1,31.6µM*
Cc1nc(N2CCCC2)ncc1C(=O)N1CCN(c2ccc(Cl)cc2)CC1,i
Cc1ccc(NC(=O)c2cc3n(n2)CC(c2ccc(Cl)cc2)OC3)c(Cl)c1 (centres undefined),17.8µM*
O=C(O)CCCc1c(-c2ccccn2)[nH]c2ccc(Cl)cc12,i
COc1nccnc1NC1CCN(C(=O)c2cccs2)CC1,25.1µM*
O=C(O)CSCC(=O)c1c[nH]c2ccccc12,i
SMILES,KDM5B inhibitor
CN1CCC2(C1)CN(CC1CC1)c1ccc(C(=O)NCC3CC3)cc12 (centres undefined),35.5µM*
Cc1cc(-c2cc3c(nc2-c2ccccc2)nc(C(=O)NCCN(C)C)n3C)ccn1,i
COc1ccccc1-c1cc(C(=O)N2CCOCC2)nn2cnnc12,i
Cc1cnc(C)c(-c2cc(O)c3c(c2)CN(C(=O)c2ccncn2)CCO3)n1,25.1µM*
O=C(Cn1cccc1-c1nc(-c2ccc(F)cc2)no1)NCc1ccccc1Cl,i
Cc1ccc(NC(=O)CSc2ncc3c(n2)-c2ccccc2N(Cc2cccc(F)c2)S3(=O)=O)cc1F,i
CC(C)(C)c1cc(CCC(N)=O)cc(C(C)(C)C)c1O,i
CCOC(=O)c1sc(NC(=O)COc2c(C)cc(C)cc2C)nc1C,i
COc1ccc(CCN2CN=C(NS(=O)(=O)c3ccc(F)cc3)NC2)cc1,i
CCCNC(=O)NC1CCc2nn(CC3CC3)c(=O)n2CC1 (centres undefined),i
O=C(Nc1ccc(Cl)cc1)N1CCC(c2nn(-c3ccc(Cl)cc3)c(=O)[nH]2)CC1,i
O=C(Cn1nc(C(=O)O)c2ccccc2c1=O)Nc1cccc(Cl)c1,i
CCC(C)NC(=O)Nc1sc(C)c(C)c1C#N (centres undefined),i
Cc1cccc(NC(=O)CNC(=O)CCc2c(C)nc3c4ccccc4nn3c2C)c1C,i
Cc1nc2scc(CC(=O)NCc3ccco3)n2c(=O)c1-c1cc(C)n(-c2ccccc2F)n1,28.2µM*
CNC(=O)c1cc(-c2ccccc2)cc2c1OCCN2Cc1cccnc1,31.6µM*
N#Cc1ccc(OCCOC(=O)CCc2ccc3ccccc3n2)cc1,i
CC1CCc2c(c(-c3ccccc3)nc3ccc4ccccc4c23)C1 (centres undefined),i
CN(CCOc1ccccc1)c1nc(-c2cccnc2)nc2ccccc12,i
O=C(NCc1ccccn1)[C@H]1CN(Cc2ccccc2)C[C@H]1C(=O)O,i
Cc1noc(C)c1S(=O)(=O)N1CCC2(CC1)c1[nH]c3ccccc3c1CCN2C,i
O=C(NC1CCCC1)c1ccc(-c2ccc(N3CCCCC3)nc2)cc1,11.2µM*
COc1ccc(OC)c(C2C=C(C(=O)O)Nc3c(C(=O)Nc4ccccc4OC)cnn32)c1 (centres undefined),i
CCn1c(C(C)(C)Oc2ccc(Cl)c(C)c2)n[nH]c1=S,i
CCc1ccc(C(=O)/C=C/c2ccc(O)cc2)cc1,i
SMILES,KDM5B inhibitor
COc1ccc(-c2c(C)oc3cc(OC)ccc23)cc1,i
Cc1ccc(NC(=O)CN(c2ccnn2C(C)C)S(=O)(=O)c2ccccc2)cc1,i
CC(C)c1noc(-c2ccn3c(CNC(=O)c4ccccc4)nnc3c2)n1,i
CCCCn1nc(C(=O)Nc2nc3c(s2)CCCCC3)c2ccccc2c1=O,i
CSc1ccc(/C=C2\Cc3ccccc3C2=O)cc1,i
Cc1ccc2c(C(=O)N3CCOCC3)cnn2c1,31.6µM*
CCc1ccc(-n2nc(C)c3c(C(=O)N4CCN(c5ccccc5)CC4)cc(C)nc32)cc1,i
CN(C)C[C@@H]1CN(Cc2ccccc2)C[C@H]1NS(=O)(=O)c1cccnc1,i
Fc1ccccc1-c1cnc2n[nH]c(-c3ccccc3)c2n1,31.6µM*
CNc1nnc(SCc2cccc(C#N)c2)s1,i
Cn1ccnc1C(NC(=O)COc1ccccc1F)c1ccccc1 (centres undefined),i
CC(=O)c1ccc(NC(=O)COC(=O)COc2ccc(C3SCCCS3)cc2)cc1,i
COc1ccc(Cl)cc1C(=O)NCc1nnnn1-c1ccccc1,i
CC(NC(N)=S)c1ccccc1 (centres undefined),i
O=C(OCC(=O)N1CCCCC1)c1cc(-c2cccs2)nc2ccccc12,i
O=S(=O)(Cc1ccccc1)N1CCC(OC2CCN(Cc3cccnc3)CC2)CC1,i
COc1ccc2c(C)c(C(=O)NCc3nc(-c4ncccn4)no3)oc2c1,i
Cc1cccc2ncc(C(=O)N3CC[C@H](CO)[C@@H](O)C3)c(=O)n12,22.4µM*
CCCN1CCCC2(Cc3ccccc3CN(C(=O)Cc3ccccc3)C2)C1 (centres undefined),i
CN(C)S(=O)(=O)N1CCc2c(nc3cc(-c4ccccc4)[nH]n3c2=O)C1,22.4µM*
O=C(c1ccco1)N1CCN(C2CCC3(CCNCC3)CC2)CC1,i
COc1ccc(C(=O)NCc2nc(-c3cccs3)no2)cc1,i
COc1ccccc1CC(=O)NCC(=O)N1CCN(c2ccccn2)CC1,25.1µM*
CCc1ccc(OCC(=O)Nc2cc3c(cc2S(=O)(=O)c2ccc(C)cc2)n(C)c(=O)n3C)cc1,i
CCOC(=O)c1c(C)c(CCC(=O)NCCN2CCCCC2)c(C)n1C,i
